D1 PAM – Potentiators of Human D1 Dopamine Receptor: qHTS; HEK293 TREx D1 cells, calcium flux, dopamine EC20 potentiation; potentiation, % at 10 µM; 0.036% of 360,000 active; AID 504651, 2011; in the data active means potentiation above about 30%; further: 0% is about no effect
Target sequence (P21728 whole entry, looked up): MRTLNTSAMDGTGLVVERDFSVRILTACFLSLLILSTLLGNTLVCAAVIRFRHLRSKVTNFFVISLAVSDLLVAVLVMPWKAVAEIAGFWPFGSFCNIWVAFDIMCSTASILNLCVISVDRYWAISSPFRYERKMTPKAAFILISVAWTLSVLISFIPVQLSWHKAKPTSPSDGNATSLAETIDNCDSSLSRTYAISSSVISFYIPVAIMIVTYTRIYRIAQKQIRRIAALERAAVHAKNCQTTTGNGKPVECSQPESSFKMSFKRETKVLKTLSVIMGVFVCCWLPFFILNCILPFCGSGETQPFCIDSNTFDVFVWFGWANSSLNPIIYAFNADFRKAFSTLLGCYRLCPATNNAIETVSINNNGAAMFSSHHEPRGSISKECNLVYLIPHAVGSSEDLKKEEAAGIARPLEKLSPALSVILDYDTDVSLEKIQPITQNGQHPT
D1 antag – Antagonist of Human D 1 Dopamine Receptor: qHTS. AID 504652, 2011. activity change, negative = inhibition, % at 10 µM. 3.2% of 360,000 active. HEK293 TREx D1 cells, calcium flux, dopamine EC80; stronger effect = lower value; in the data active means activity change below about -30%; further: on the % scale 0 is the no-effect control and ±100 the full control effect
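Antagonism measured as reduced calcium response to an EC80 dopamine addition following 180 s compound pre-read; cells were inducible HEK293 Trex D1 plated overnight at 30 C, read kinetically at 1 cycle/sec.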
D1 agonist – Allosteric Agonists of the Human D1 Dopamine Receptor: qHTS | D(1A) dopamine receptor (Homo sapiens), P21728 | HEK293 T-REx D1 cells, calcium flux, agonist mode | activation, % at 2 µM | 1% of 360,000 active | AID 504660, 2011; further: 0% is about no effect
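Inducible HEK293 T-REx D1 cells, force-coupled to calcium signalling, were plated at 4000 cells/well with tetracycline and held overnight at 30 C. After no-wash calcium dye loading, compound-evoked calcium rise over 180 s flagged agonists.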
TRHR agonist – qHTS for Small Molecule Agonists and Allosteric Enhancers of Human TRH Receptor: Primary Screen for Agonists. Thyrotropin-releasing hormone receptor (Homo sapiens), P34981. TRHR cells, calcium flux fluo-8, FDSS agonist mode. activation, % at 2 µM. 0.18% of 360,000 active. AID 493084, 2011; further: 0% is about no effect
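Read-out: compound-evoked intracellular calcium rise in TRHR cells, fluo-8 dye, kinetic FDSS fluorescence at 1 s/cycle following a 10-cycle baseline. Cells cultured overnight before dye loading (30 min–1.5 h, RT).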
TRHR enhancer – qHTS for Small Molecule Agonists and Allosteric Enhancers of Human TRH Receptor: Primary Screen for Enhancers; Thyrotropin-releasing hormone receptor (Homo sapiens), P34981; TRHR cells, fluo-8 calcium fluorescence, EC20 TRH enhancement; enhancement, % at 2 µM; 0.66% of 360,000 active; AID 493056, 2011; in the data active means enhancement above about 30%; further: 0% is about no effect
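TRHR-expressing cells loaded with fluo-8 calcium dye were read kinetically (ex 480/em 530) during compound addition, then stimulated with an EC20 of TRH (10 nM final). Enhancement of the Gq-mediated intracellular calcium response was scored.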
* hit, by the source's call; ! = not confirmed by another sample. In the library only some 4.7% were active in any assay of this set; here they are far more common. Unless noted, no stated cut-off is given here; in the data, active means activation above about 30%; inactive means the rest.

SMILES | D1 PAM | D1 antag | D1 agonist | TRHR agonist | TRHR enhancer
CCOC(=O)c1noc2nc(C)n(CC(=O)NC(C)CC)c(=O)c12 (configuration not stated) | 0.9 | -4.0 | 1.3 | 0.1 | 34.0*
CC(C)CCN1CCN(CCCc2ccccc2)CC1CCO (configuration not stated) | -1.5 | -3.6 | 0.2 | 0.1 | 5.1
CC1c2ccccc2SC(CCCN(C)C)c2ccccc21 (configuration not stated) | -1.2 | -47.7* | 47.9* | 1.5 | 4.6
Cc1cccc(-c2noc(-c3ccc(NC4CCCC4)c([N+](=O)[O-])c3)n2)c1 | 0.6 | -5.4 | 1.3 | 0.0 | 1.3
Cc1cc(CNC(=O)COc2ccc(F)cc2)c2ccccc2n1 | -9.6 | 11.9 | 8.7 | -0.8 | -1.4
COc1cc(NC(=O)c2oc3c(c2C)-c2nn(Cc4cccc(Cl)c4)cc2CC3)cc(OC)c1 | -2.2 | -30.7* | 0.5 | -0.1 | -1.4
CN(C)c1ccc(S(=O)(=O)N2CCCCC2)cc1NC(=O)CN1C(=O)NC2(CCCC2)C1=O | 4.0 | -41.8* | -1.2 | -0.8 | 6.7
CS(=O)(=O)Nc1ccc2c(c1)OCC(=O)N2Cc1ccccc1 | -5.6 | 1.8 | 6.2 | -0.5 | -4.0
COc1ccc(-n2cc(C(=O)NCCc3ccc(C)cc3)c3ccccc3c2=O)cc1 | -2.9 | -39.4* | 5.4 | 0.6 | 8.9
O=C(Cn1c(=O)n(Cc2ccc(C(=O)NCc3ccc4c(c3)OCO4)cc2)c(=O)c2ccccc21)Nc1cccc(Cl)c1 | 2.0 | 5.0 | 4.2 | 3.5 | 5.3
CC(C)(C)c1ccc(/C=N/NC(=O)C2CCCC2)cc1 | -6.4 | -46.7* | 1.8 | -0.3 | -0.7
CCCCC(=O)Nc1cc(-c2nc3cccnc3s2)ccc1C | -0.1 | -1.3 | 1.0 | 0.3 | -9.5
CC(C)(C)c1ccc(S(=O)(=O)NCc2ccc(C(=O)N3CCOCC3)cc2)cc1 | 2.0 | -9.7 | 5.0 | 0.2 | 0.9
CC(C)Cn1c(CN2CCN(c3cccc(Cl)c3)CC2)nc2c1c(=O)[nH]c(=O)n2C | -3.0 | -21.2 | 25.2 | -1.5 | 6.3
Cn1c(=O)oc2cc(S(=O)(=O)N3CCCC(C(=O)N4CCN(c5ccc(Cl)cc5)CC4)C3)ccc21 (configuration not stated) | -2.5 | -33.6* | 9.4 | -0.7 | -1.8
CCCCCCn1c(=O)[nH]c2nc3cc(N)ccc3nc2c1=O | 16.3 | -14.0 | 451.4* | 129.6* | 30.6*
COc1cccc(CNC(=O)CCn2nc(C)c3c(C)n(-c4ccccc4)nc3c2=O)c1 | -1.4 | 2.5 | 1.4 | -0.6 | -0.6
CN(C)CCCC1(c2ccc(F)cc2)OCc2cc(C#N)ccc21 (configuration not stated) | -2.5 | -52.5*! | 8.9 | 0.2 | -3.8
COc1ccc(N2CCN(C(=O)c3cc(S(=O)(=O)N4CCC(C)CC4)cn3C)CC2)cc1 | -1.1 | -11.5 | 1.2 | -0.7 | 0.1
COc1ccccc1CN(C)c1ccc(S(=O)(=O)N2CCN(C)CC2)cn1 | -4.8 | -0.8 | -0.5 | -0.2 | 0.4
Cc1cc(NC(=O)CSc2nnc(-c3ccccc3)c(-c3ccccc3)n2)no1 | -4.4 | -77.7* | 1.2 | -0.6 | -14.9
CNC(=O)c1ccccc1NC(=O)C1CC(=O)N(C(C)C)C1 (configuration not stated) | -1.3 | 8.5 | 0.0 | 0.8 | 37.2*
Cc1cc2c(s1)c1cnn(Cc3cccc(F)c3)c(=O)c1n2C | 1.1 | 5.2 | -0.5 | -1.3 | -4.2
COc1ccc(-c2nc(CSc3nnc(C)n4c3cc3occc34)c(C)o2)cc1OC | 1.1 | -14.0 | 0.9 | 0.3 | -0.7
CN(C)CCN(Cc1ccco1)C(=O)c1oc2ccccc2c1NC(=O)COc1ccccc1 | -13.0 | -40.3* | 16.0 | 1.7 | 4.0
O=C(CCc1nnc(Cc2c[nH]c3ccccc23)o1)NCC1CC12CCCCC2 (configuration not stated) | -1.6 | 3.7 | 0.8 | -0.1 | -1.2
COC(=O)c1c(/N=C/N(C)C)sc2c1CCN(c1ncc(C(F)(F)F)cc1Cl)C2 | -14.2 | -30.8* | 23.5 | -0.2 | 2.8
COc1ccc(NC(=O)C(C)Oc2ccc(/C(C)=N\O)cc2)cc1 (configuration not stated) | -1.6 | -1.4 | 51.3* | 3.8 | -3.5
O=c1cc(O)c(-c2ccc(Cl)cc2)c(Cl)[nH]1 | 1.6 | -2.5 | 1.9 | -0.6 | -0.1
O=C(CSc1nc2ccccc2s1)N1c2ccccc2Sc2ccc(Cl)cc21 | -9.6 | -48.9* | 2.0 | 0.7 | -2.4

Screens deposited in PubChem by National Center for Advancing Translational Sciences (NCATS).
